Test [1] has as its target Lysosomal acid glucosylceramidase (Homo sapiens) (UniProt P04062). The test can be described thus: Glucocerebrosidase-p2 (AID 348; in the data active = potency below about 10 µM; note: potency is the fitted concentration of half-maximal effect). Conditions: purified GBA, blue fluorogenic substrate, 40 min. The procedure, abridged: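 Normal human glucocerebrosidase (0.2 nM) with blue fluorogenic substrate (80 uM final) in citrate/phosphate pH 5.9 with 10mM sodium taurocholate, 0.01% tween-20; 40 min RT, NaOH/glycine stop; fluorescence Ex 365/Em 440; AC50 from a titration from 0.6 nM upwards.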

Test [2] is described as follows: AP1 Signaling Pathway (AID 357).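 Note: ME-180 reporter cells stimulated with EGF at its EC50 level; % is set by controls: 0 for no effect and ±100 for the full control effect.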 The conditions noted are these: ME-180 AP-1-bla reporter, EGF-induced, beta-lactamase ratio, 5 h; series mostly up to 17.2 µM. The method in brief:
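Cells are seeded overnight, exposed to compound titrations and an EC50 level of EGF for 5 hours at 37 °C, then loaded with CCF4 dye for 2.5 hours. Beta-lactamase activity under the AP-1 element is read as a blue/green ratio.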

The nature of test [3]: Stat Signaling Pathway (AID 446).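 Note: ME-180 cervical cancer cells given 40 pM IL-6 alongside compound; SIE-controlled beta-lactamase reporter measured as 460/530 nm FRET emission ratio; % is set by controls: 0 for no effect and ±100 for the full control effect.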 The conditions noted are these: ME-180 SIE beta-lactamase reporter, IL-6 stimulated, 5 h; series mostly up to 17.2 µM. The method in brief:
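FRET read-out (405 nm excitation, 460/530 nm emission) of a beta-lactamase reporter under a STAT-inducible element in ME-180 cervical carcinoma cells. Cells with compound receive 40 pM IL-6 for 5 h. Values are normalised to AC90 stimulation and AC90 JAK-inhibitor controls.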

Test [4] has as its target Glucocorticoid receptor (Homo sapiens) (UniProt P04150). Kind of test: GR-EFC Redistribution (AID 451; calls by dose curve; note: potency is the fitted concentration of half-maximal effect). The conditions noted are these: CHO-K1 GR-EFC translocation, beta-gal luminescence, 2 h. The procedure, abridged:
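Translocation of GR-ED fusion to nuclear EA restores b-gal, read by luminescence after 1 h room-temperature detection. Engineered CHO-K1 biosensor cells, 1,000/well, exposed 2 h at 37 C to titrations up to 46 uM final.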

In test [5] the target is Mitogen-activated protein kinase 10 (Mus musculus) (UniProt Q61831). Kind of test: JNK3 AlphaScreen Assay (AID 530).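 Note: kinase came from lysate of stimulated human HepG2 cells; signal reports phosphorylation of biotinylated GST-cJun 1-79 at Ser73 with 10 µM ATP; % is set by controls: 0 for no effect and ±100 for the full control effect.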 The conditions noted are these: JNK3 lysate, c-Jun phosphorylation; series mostly up to 57.1 µM. The procedure, abridged:
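Kinase buffer: 20 mM Tris-HCl pH 7.6, 10 mM MgCl2, 1 mM DTT, 0.1 mM Na3VO4, 0.01% Tween-20; ATP 10 uM. Substrate biotin-GST-cJun(1-79), enzyme from activated HepG2 lysates. Detection by Ser73 phospho-antibody AlphaScreen.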

Test [6] has as its target 3',5'-cyclic-AMP phosphodiesterase 4B (Homo sapiens) (UniProt Q07343). The test can be described thus: qHTS Assay for Inhibitors of PDE-IV (AID 607; active = well fitted activation curve with a large enough effect in the main read-out, with a control signal flat, not every such curve was filed as active; note: % of control where 0% means no effect). Conditions: HEK293 ACTOne CNG channel cells, membrane potential fluorescence; series mostly up to 22.9 µM. The method in brief:
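Cell-based read-out of cAMP via a modified cyclic nucleotide-gated channel and membrane potential dye (535/590 nm) in HEK293 cells expressing PDE4 endogenously. Compounds tested up to 22.9 uM final; 100 uM RO 20-1724 reference.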

Test [7] has as its target Cytochrome P450 3A4 (Homo sapiens) (UniProt P08684). The test can be described thus: qHTS Assay for Activators of Cytochrome P450 3A4 (AID 885; active = well fitted curve in the direction sought with a large enough effect; an effect the other way counts as inactive or inconclusive; note: nearly all actives have a fitted effect of over 65% in size; note: potency is the fitted concentration of half-maximal effect). The conditions noted are these: recombinant CYP3A4, Luciferin-PPXE luminescence, 60 min; series mostly up to 57.1 µM. The procedure, abridged:
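Luminescent readout of luciferin formed from 25 uM Luciferin-PPXE (KM level) by 20 nM CYP3A4 in 200 mM KPO4, with 60 min NADPH-driven reaction at room temperature after 10 min compound exposure. Ketoconazole (57 uM) defined 100% inhibition.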

The nature of test [8]: qHTS Assay for Lipid Storage Modulators (AID 1519; calls by dose curve). Conditions: Drosophila S3 cells, BODIPY lipid droplet/cell ratio, laser cytometry, cells loaded with oleic acid; for activity change, negative = inhibition: at 57.5 µM (top of the series). The method in brief: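 Cells seeded at 5,000 per well were treated with compounds over a concentration series and loaded with oleic acid (400 uM, as added). Lipid droplet fluorescence (488 nm excitation, 500-530 nm channel) was read by laser-scanning cytometry and normalized to 20 uM Triacsin C.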

A short description of test [9]: NFAT Signaling Pathway (AID 444).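 Note: carbachol stimulus at about its EC50 of 1 µM final; % is set by controls: 0 for no effect and ±100 for the full control effect.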 Conditions: Jurkat NFAT-bla M1, carbachol, beta-lactamase ratio, 5 h; at 7.69 µM (top of the series). The method in brief:
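Read-out: CCF4 FRET ratio (460 nm/530 nm) after 1 h RT dye loading, used for %activity and AC50 from titration series. Cells: Jurkat NFAT-β-lactamase/M1 line, treated with compound plus 1 uM carbachol for 5 h, 37 °C.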

Test [10] is described as follows: Primary qHTS for small molecule stabilizers of the endoplasmic reticulum resident proteome: Secreted ER Calcium Modulated Protein (SERCaMP) assay (AID 1508630; active = well fitted curve in the direction sought with a large enough effect; an effect the other way counts as inactive or inconclusive; note: % is set by controls: 0 for no effect and ±100 for the full control effect). The conditions noted are these: SH-SY5Y GLuc-SERCaMP (Gaussia luciferase released on ER calcium loss) secretion, thapsigargin, luminescence; series mostly up to 38.4 µM. The procedure, abridged: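 The SH-SY5Y reporter protocol was run at 3 concentrations up to 38.3 uM (primary) or 11 concentrations (follow-up): 16 h compound, 100 nM thapsigargin for 4 h, then extracellular luciferase luminescence.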

Test [11] deals with Cytochrome P450 1A2 (Homo sapiens) (UniProt P05177). The test can be described thus: p450-cyp1a2 (AID 410; calls by dose curve; note: potency is the fitted concentration of half-maximal effect). The conditions noted are these: recombinant CYP1A2, luciferin-ME demethylation, luminescence; series mostly up to 25.6 µM. The procedure, abridged: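 Read-out is luminescence from luciferin produced by CYP1A2 demethylation of Luciferin-ME (100uM, at Km). Detection reagent stopped the 60 min NADPH-dependent reaction; signals were normalized to 57 uM furafylline.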
Sequence of Cytochrome P450 1A2 (Homo sapiens) (P05177 whole entry, looked up): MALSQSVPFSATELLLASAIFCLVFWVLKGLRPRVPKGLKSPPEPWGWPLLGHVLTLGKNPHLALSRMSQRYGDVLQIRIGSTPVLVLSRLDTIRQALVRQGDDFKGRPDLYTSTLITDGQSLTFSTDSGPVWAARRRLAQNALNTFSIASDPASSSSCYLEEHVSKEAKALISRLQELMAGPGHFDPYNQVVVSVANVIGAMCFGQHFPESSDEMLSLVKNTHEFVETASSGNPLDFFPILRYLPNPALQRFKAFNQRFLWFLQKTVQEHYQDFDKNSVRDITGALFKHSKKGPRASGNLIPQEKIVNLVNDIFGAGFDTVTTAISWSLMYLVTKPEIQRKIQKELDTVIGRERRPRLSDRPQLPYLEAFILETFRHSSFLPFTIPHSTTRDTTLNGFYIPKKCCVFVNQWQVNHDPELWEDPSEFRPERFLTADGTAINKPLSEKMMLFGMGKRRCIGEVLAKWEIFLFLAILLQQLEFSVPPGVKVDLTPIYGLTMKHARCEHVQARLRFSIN

Test [12] addresses Cytochrome P450 3A4 (Homo sapiens) (UniProt P08684). The test can be described thus: qHTS Assay for Inhibitors and Substrates of Cytochrome P450 3A4 (AID 884; active = well fitted curve in the direction sought with a large enough effect; an effect the other way counts as inactive or inconclusive; note: % is set by controls: 0 for no effect and ±100 for the full control effect; nearly all actives have a fitted effect of over 50% in size). Conditions: recombinant CYP3A4, Luciferin-PPXE luminescence; series mostly up to 57.1 µM. The method in brief: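 Luminescent readout of luciferin produced by CYP3A4 (20 nM) dealkylation of Luciferin-PPXE, 25 uM (its KM). NADPH-driven reaction ran 60 min at RT after 10 min compound preincubation; data scaled to 57 uM ketoconazole as 100% inhibition.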

A short description of test [13]: qHTS Assay for Identification of Small Molecule Agonists for Hypoxia Response Element Signaling Pathway (AID 914; active = well fitted activation curve with a large enough effect in the signal ratio, with a control signal flat, not every such curve was filed as active; the % refers to the signal ratio; note: % of control where 0% means no effect). The conditions noted are these: ME-180 (cervical carcinoma) HRE-bla reporter, beta-lactamase ratio, CoCl2, 17 h; activation: stronger effect = higher value. The method in brief:
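ME-180 cells carrying an HRE-driven beta-lactamase reporter were treated with compounds in a titration series plus an EC50 level of CoCl2 for 17 h at 37 degrees Celsius; CCF4 readout as the 460nm/530nm ratio gave AC50 values.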

Test [14] relates to HIV-1 nucleocapsid protein NCp7 (binding to TG oligonucleotide). The test can be described thus: HIV Nucleocapsid (AID 346; call rule not given here;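 note: potency is the fitted concentration of half-maximal effect; potency is for inhibitors that block NC binding and lower polarization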). Conditions: HIV-1 NC / fluorescein-TGTGTGTG probe, fluorescence polarization. The procedure, abridged: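 HIV-1 NC (100 nM) binding to fluorescein-labelled ssDNA TG4xF (10 nM) in Hepes pH 7.5, 250mM NaCl, 1uM ZnCl2, TCEP and 2-mercaptoethanol; compounds pin-transferred, 1 hr room temperature, fluorescence polarization read on CCD imager.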

The mark [15] stands for this setting: measured here: cell count channel max response.
Where [16] appears, read: measured here: lipid channel max response.

The text below walks through data of PubChem BioAssay (NCATS).

SMILES strings stand for the structures. Records with an inconclusive call do not appear. Activity calls are given as the source filed them. Unless noted, calls come from the whole dose curve; as a rule, active = well fitted curve in either direction with a large enough effect (not every such curve was filed as active); inconclusive = small, poorly fitted or top-dose-only effect, or another doubt; inactive = flat fitted curve, though single readings scatter.

Sequence of Cytochrome P450 3A4 (Homo sapiens) (P08684 whole entry, looked up): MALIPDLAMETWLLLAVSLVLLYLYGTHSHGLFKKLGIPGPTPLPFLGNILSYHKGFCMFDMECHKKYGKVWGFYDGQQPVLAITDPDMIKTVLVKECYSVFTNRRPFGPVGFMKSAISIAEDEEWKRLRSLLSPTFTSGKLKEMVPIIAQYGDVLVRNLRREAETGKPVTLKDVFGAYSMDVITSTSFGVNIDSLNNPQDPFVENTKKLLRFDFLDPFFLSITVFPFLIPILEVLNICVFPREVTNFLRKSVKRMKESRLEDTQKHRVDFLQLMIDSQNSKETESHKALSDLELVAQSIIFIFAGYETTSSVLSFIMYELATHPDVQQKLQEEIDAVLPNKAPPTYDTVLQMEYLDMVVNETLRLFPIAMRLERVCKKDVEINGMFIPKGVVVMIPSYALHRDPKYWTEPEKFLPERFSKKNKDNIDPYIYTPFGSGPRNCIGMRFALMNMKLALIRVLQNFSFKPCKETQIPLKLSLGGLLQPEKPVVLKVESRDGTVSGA
Sequence of Glucocorticoid receptor (Homo sapiens) (P04150 whole entry, looked up, the tested form may be a part): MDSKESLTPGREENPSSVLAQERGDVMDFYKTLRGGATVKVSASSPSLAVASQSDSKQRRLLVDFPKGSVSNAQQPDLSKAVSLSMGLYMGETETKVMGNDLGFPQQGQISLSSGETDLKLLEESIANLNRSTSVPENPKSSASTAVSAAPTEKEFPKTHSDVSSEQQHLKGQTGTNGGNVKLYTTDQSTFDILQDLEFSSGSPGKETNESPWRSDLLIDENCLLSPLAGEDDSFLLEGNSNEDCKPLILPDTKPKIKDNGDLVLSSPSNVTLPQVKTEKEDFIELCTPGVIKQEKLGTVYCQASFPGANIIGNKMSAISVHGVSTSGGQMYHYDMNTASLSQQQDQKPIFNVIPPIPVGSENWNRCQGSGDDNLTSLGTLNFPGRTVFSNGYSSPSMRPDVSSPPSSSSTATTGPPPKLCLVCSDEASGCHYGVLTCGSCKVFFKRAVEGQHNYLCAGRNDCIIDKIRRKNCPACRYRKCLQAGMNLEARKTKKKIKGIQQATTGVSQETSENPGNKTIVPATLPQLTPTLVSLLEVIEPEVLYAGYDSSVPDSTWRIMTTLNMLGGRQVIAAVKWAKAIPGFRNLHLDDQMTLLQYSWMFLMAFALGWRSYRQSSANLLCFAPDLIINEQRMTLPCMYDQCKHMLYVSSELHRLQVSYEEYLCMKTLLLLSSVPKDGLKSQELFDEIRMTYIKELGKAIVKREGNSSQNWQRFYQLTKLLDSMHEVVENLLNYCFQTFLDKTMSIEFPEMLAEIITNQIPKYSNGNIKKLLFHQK
Sequence of Lysosomal acid glucosylceramidase (Homo sapiens) (P04062 whole entry, looked up): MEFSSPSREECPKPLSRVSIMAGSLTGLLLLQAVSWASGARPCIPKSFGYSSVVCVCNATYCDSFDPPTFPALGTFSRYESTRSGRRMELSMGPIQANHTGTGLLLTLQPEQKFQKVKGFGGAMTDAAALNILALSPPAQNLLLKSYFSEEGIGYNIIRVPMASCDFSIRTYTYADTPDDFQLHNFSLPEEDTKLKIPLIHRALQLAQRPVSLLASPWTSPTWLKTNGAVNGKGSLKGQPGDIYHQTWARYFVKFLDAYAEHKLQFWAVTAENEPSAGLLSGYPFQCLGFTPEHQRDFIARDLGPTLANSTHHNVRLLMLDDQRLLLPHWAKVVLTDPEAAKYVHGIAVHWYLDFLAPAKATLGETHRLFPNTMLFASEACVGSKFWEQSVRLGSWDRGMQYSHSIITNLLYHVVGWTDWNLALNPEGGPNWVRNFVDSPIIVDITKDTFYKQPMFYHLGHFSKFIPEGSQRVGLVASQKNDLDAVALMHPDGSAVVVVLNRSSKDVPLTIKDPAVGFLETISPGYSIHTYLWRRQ
Sequence of 3',5'-cyclic-AMP phosphodiesterase 4B (Homo sapiens) (Q07343 whole entry, looked up): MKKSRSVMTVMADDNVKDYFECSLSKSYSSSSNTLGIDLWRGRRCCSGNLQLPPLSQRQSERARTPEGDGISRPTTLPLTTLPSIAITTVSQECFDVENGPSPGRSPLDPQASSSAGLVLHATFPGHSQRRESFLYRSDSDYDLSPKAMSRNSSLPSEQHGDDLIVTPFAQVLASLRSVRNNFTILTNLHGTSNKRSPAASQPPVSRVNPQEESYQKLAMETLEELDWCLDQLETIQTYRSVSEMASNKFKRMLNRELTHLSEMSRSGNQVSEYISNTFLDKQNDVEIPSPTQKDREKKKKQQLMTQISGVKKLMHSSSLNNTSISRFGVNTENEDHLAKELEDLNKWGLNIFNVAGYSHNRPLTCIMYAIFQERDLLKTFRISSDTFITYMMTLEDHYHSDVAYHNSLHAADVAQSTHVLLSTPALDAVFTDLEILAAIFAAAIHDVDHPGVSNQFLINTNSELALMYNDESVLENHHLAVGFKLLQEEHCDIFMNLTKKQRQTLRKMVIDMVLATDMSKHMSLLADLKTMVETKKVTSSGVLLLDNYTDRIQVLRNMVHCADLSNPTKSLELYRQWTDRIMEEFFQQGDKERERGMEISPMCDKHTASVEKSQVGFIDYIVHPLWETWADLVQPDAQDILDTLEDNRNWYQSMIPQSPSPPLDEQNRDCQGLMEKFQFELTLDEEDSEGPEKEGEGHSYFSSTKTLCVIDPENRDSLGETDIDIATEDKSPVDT

`c1cc(N2CCCC3(CCNCC3)C2)ccn1`: the Potency in [1] was > 11.4 µM (inactive); in test [4], > 46 µM (inactive). Further, the outcome in test [2], in test [3] and in test [5] was inactive. In addition, the Potency entry in [6] and in test [7] was “inactive” in each case. Also, the activity change, negative = inhibition in test [8] was 4.41% (inactive). Besides, the figures for the max response in test [8] (setting [15]) and in test [8] (setting [16]) were 13.5% and 21.3%, respectively.
Take `O=C(c1csnn1)N1CCC[C@@]2(CCN(Cc3ccncc3)C2)C1`: the Potency in test [1] is > 11.4 µM (inactive); in [4] it was > 46 µM (inactive). The outcome in test [2], in test [3], in [5] and in test [10] was inactive. Moreover, the activity change, negative = inhibition was -2.7% (inactive) in [9] and 4.95% (inactive) in test [8]. Moreover, in test [6], the Potency entry is “inactive”. The max response in test [8] (setting [15]) was 21.7%; in test [8] (setting [16]) it was 28.5%.
As to `N#Cc1cccc(NC(=O)N2CC3(CCN(C(=O)Oc4ccccc4)CC3)C2)c1`, the results for the Potency in test [1], in test [11] and in test [4] were > 11.4 µM (inactive), 15.8 µM (active) and > 46 µM (inactive), respectively. Further, the result in [2], in test [3], in test [5] and in test [10] was inactive. The activity change, negative = inhibition in test [9] is 17.6% (inactive); in test [8], 1.56% (inactive). In addition, the Potency entry in [6] and in test [12] was “inactive” in each case. Further, the activation in [13] is -17.9% (inactive). Further, the values for the max response in [8] (setting [15]) and in [8] (setting [16]) were -4.33% and 2.3%, respectively.
Consider `N#Cc1ccc(CN2CC3(CCNCC3)C2)cc1`, for which the values for the Potency in [14] and in [4] were > 20 µM (inactive) and > 46 µM (inactive), respectively. The outcome in test [2], in test [3], in test [5] and in test [10] was inactive. In addition, the activity change, negative = inhibition in test [9] was -23.5% (inactive); in test [8], -3.34% (inactive). Further, in test [6], the Potency entry is “inactive”. For the same compound, the max response was -8.82% in test [8] (setting [15]) and -10.3% in test [8] (setting [16]).
In the case of `O=C(Nc1ccccc1)N1CC[C@@]2(CCCNC2)C1`, the results for the Potency in [14], in [1] and in test [4] were > 20 µM (inactive), > 11.4 µM (inactive) and > 46 µM (inactive), respectively. Moreover, the outcome in [2], in test [3], in test [5] and in test [10] was inactive. For the same compound, the activity change, negative = inhibition was 19.4% (inactive) in [9] and -3.27% (inactive) in test [8]. In addition, the Potency result in test [6] is “inactive”. Also, the max response in test [8] (setting [15]) came to 4.57%; in [8] (setting [16]), 3%.
On to `O=C(Nc1ccccc1)N1CC2(CCN(C(=O)Oc3ccccc3)CC2)C1`, for which the Potency in test [1] was > 11.4 µM (inactive); in test [11] it was 20 µM (active); in test [4] it was > 46 µM (inactive); in [7], 15.8 µM (active). Further, the result in test [2], in test [3], in [5] and in [10] was inactive. In addition, the figures for the activity change, negative = inhibition in [9] and in [8] were 23.8% (inactive) and 7.64% (inactive), respectively. Further, the Potency entry in test [6] and in test [12] was “inactive” throughout. Further, in test [13], the activation was -6.7% (inactive). Also, the max response in test [8] (setting [15]) was determined as 9.38%; in test [8] (setting [16]) it was 22.2%.
For `O=C(c1ccncc1)N1CCC[C@@]2(CCN(Cc3nccs3)C2)C1`, the figures for the Potency in test [1] and in [4] were > 11.4 µM (inactive) and > 46 µM (inactive), respectively. Also, the outcome in [2], in [3], in [5] and in test [10] was inactive. In addition, the figures for the activity change, negative = inhibition in test [9] and in [8] were 5.07% (inactive) and 3.49% (inactive), respectively. In addition, in test [6], the Potency entry was “inactive”. For the same compound, the max response in test [8] (setting [15]) came out at 8.75%; in test [8] (setting [16]), 15.4%.
As for `c1ccc(N2CC3(CCNCC3)C2)nc1`, the Potency in test [14] was > 20 µM (inactive); in [1], > 11.4 µM (inactive); in [4], > 46 µM (inactive). Also, the outcome in [2], in test [3], in test [5] and in test [10] was inactive. Besides, the activity change, negative = inhibition in test [8] was -0.659% (inactive). For the same compound, the max response in [8] (setting [15]) came to 12.4%; in test [8] (setting [16]), 14.7%.
